PubChem BioAssay (EPA / NIEHS)
Results filed as inconclusive are left out. Some compounds were tested as several samples or in several runs, with calls that do not always agree. Active and inactive are the calls of the source. The calls were made as follows: active = hit-call score of the fitted dose curve at least 0.9, where 1 is the maximum; inconclusive = response in the unintended direction; inactive = score below 0.9.

Key:
[1] = TOX21_p53_BLA_p2_viability: Viability Assessment in the Tox21 HCT-116 p53 Agonism Beta-lactamase Assay, Phase 2 (AID 2283591);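 also: actives lower the ATP signal meaning cytotoxicity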
How it was run: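 HCT116 p53-bla cells, 4000/well, dosed after 5 h plating (217-fold dilution of DMSO stocks) and incubated 16 h at 37C. Viability taken as cellular ATP by CellTiter-Glo luminescence after 30 min RT; signal loss marks cytotoxicity.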

[2] = TOX21_p53_BLA_p3_viability: Viability Assessment in the Tox21 HCT-116 p53 Agonism Beta-lactamase Assay, Phase 3 (AID 2283593);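 also: cells exposed to compound for 16 h before reading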
How it was run: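 HCT116 cells, 4000/well, dosed 5 h after plating by pin transfer (217-fold dilution from DMSO stock) and incubated 16 h at 37C, 5% CO2. Viability read as ATP luminescence with CellTiter-Glo after 30 min at room temperature.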

[3] = biological target: Cellular tumor antigen p53 (Homo sapiens) (UniProt P04637); assay: TOX21_p53_BLA_p5_ratio: Tox21 HCT-116 p53 Agonism Beta-lactamase Assay, Ratio, Phase 5 (AID 2283599)
Sequence of Cellular tumor antigen p53 (Homo sapiens) (P04637 whole entry, looked up): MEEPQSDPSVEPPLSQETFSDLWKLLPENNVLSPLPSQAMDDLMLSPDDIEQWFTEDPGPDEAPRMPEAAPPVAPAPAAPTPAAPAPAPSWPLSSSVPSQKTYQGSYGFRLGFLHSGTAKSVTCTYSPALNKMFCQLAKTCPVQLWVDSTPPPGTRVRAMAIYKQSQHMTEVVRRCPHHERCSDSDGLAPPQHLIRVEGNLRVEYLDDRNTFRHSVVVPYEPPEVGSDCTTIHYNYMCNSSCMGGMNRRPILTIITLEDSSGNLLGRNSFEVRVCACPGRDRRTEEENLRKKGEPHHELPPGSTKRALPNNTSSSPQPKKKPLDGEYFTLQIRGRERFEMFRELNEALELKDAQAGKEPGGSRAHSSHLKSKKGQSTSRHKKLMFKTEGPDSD
How it was run: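 HCT-116 p53-bla cells (4000/well) plated 5 h, dosed with compound (217-fold DMSO dilution) for 16 h at 37 C; CCF4-AM substrate 2 h at room temperature. Activity is the 460/530 nm emission ratio (405 nm excitation), fitted in gain-of-signal direction versus DMSO.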

[4] = biological target: Cellular tumor antigen p53 (Homo sapiens) (UniProt P04637); assay: TOX21_p53_BLA_p4_ratio: Tox21 HCT-116 p53 Agonism Beta-lactamase Assay, Ratio, Phase 4 (AID 2283601)
How it was run: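 HCT-116 p53 beta-lactamase reporter cells (4000/well) preincubated 5 h, then compound (217-fold dilution of DMSO stock) for 16 h at 37C. CCF4-AM substrate added 2 h at room temperature; 460/530 nm emission ratio fitted upward versus DMSO.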

[5] = biological target: Cellular tumor antigen p53 (Homo sapiens) (UniProt P04637); assay: TOX21_p53_BLA_p2_ratio: Tox21 HCT-116 p53 Agonism Beta-lactamase Assay, Ratio, Phase 2 (AID 2283592)
How it was run: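 First, HCT116 reporter cells settle for 5 h at 37C. Next, DMSO compound solutions are pinned in (217-fold dilution) and left 16 h. Finally, CCF4-AM substrate is loaded 2 h at room temperature and the 460/530 nm ratio read.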

[6] = biological target: Cellular tumor antigen p53 (Homo sapiens) (UniProt P04637); assay: TOX21_p53_BLA_p3_ratio: Tox21 HCT-116 p53 Agonism Beta-lactamase Assay, Ratio, Phase 3 (AID 2283596)
How it was run: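 Cells were seeded at 4000/well, rested 5 h at 37C, then dosed with DMSO compound solutions (217-fold dilution) for 16 h. CCF4-AM substrate was loaded for 2 h at room temperature, and the 460/530 nm emission ratio was fitted for gain of signal versus DMSO.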

[7] = TOX21_p53_BLA_p4_viability: Viability Assessment in the Tox21 HCT-116 p53 Agonism Beta-lactamase Assay, Phase 4 (AID 2283597);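 also: hits lower the luminescence signal meaning cytotoxicity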
How it was run: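 4000 HCT116 cells per well; 5 h attachment; compounds from DMSO, 217-fold dilution; 16 h at 37C. Then CCF4-AM, 2 h RT, followed by CellTiter-Glo, 30 min RT, luminescence. Decrease = cytotoxicity.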

[8] = TOX21_p53_BLA_p5_viability: Viability Assessment in the Tox21 HCT-116 p53 Agonism Beta-lactamase Assay, Phase 5 (AID 2283600)
How it was run: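 Decreased CellTiter-Glo luminescence denotes lost viability. Exposure: 16 h at 37C, 5% CO2, with compounds from DMSO stocks diluted 217-fold in wells of 4000 cells.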

Measured: AC50

CC(C#N)(CCC(=O)O)N=NC(C)(C#N)CCC(=O)O (stereo not drawn)
inactive: [1] | [2] | [3] | [4]

CN1[C@@H]2CC(OC(=O)[C@H](CO)c3ccccc3)C[C@H]1[C@@H]1O[C@@H]12 (stereo partly drawn)
not listed: [1]
inactive: all other assays above

CCOc1ccccc1OCC
inactive: [5] | [6] | [4]

COc1cc(C=O)ccc1OC(=O)C(C)C
inactive: [5] | [6] | [3] | [4]

C=CCOC(=O)CCC1CCCCC1
inactive: [2] | [6] | [7] | [3] | [4]

O=C(Nc1ccccc1)c1cc([N+](=O)[O-])ccc1Cl
not listed: [1] | [2]
inactive: all other assays above

C=CC(=O)NCOCC(C)C
inactive: [2] | [7] | [4]

O=C(O)Cc1cccc2ccccc12
not listed: [1]
inactive: all other assays above

CC(C)CCCCCCCOC(=O)c1ccc(C(=O)OCCCCCCCC(C)C)c(C(=O)OCCCCCCCC(C)C)c1
inactive: [6] | [3] | [4]

O=C(O)CCSCCC(=O)O
not listed: [1] | [2]
inactive: all other assays above

CCC(C(=O)NC(N)=O)c1ccccc1 (stereo not drawn)
inactive: [5] | [6] | [3] | [8] | [4]

CCCCCCCCCCCCCC(=O)O
not listed: [1]
inactive: all other assays above

CC(C)=CCO
inactive: [5] | [2] | [6] | [7] | [3]

Nc1ccc(S(=O)(=O)O)c(N)c1
not listed: [1] | [6]
inactive: all other assays above

CC1CC(OC(=O)c2ccccc2O)CC(C)(C)C1 (stereo not drawn)
active: [2] 22.5 µM
inactive: [5] | [2] | [6] | [7] | [3] | [8] | [4]

CC(C)(C)NC(N)=O
inactive: [5] | [7] | [3] | [8] | [4]

CCCCNC(=O)NS(=O)(=O)c1ccc(C)cc1
not listed: [1] | [8]
inactive: all other assays above

OCC(CO)(CO)COCC(CO)(CO)CO
inactive: [2] | [7] | [3] | [4]

CC(O)C(C)O (stereo not drawn)
inactive: [5] | [6] | [8]

CC(C)c1ccc(C(C)C)cc1
not listed: [1]
inactive: all other assays above

O=C(O)CN(CCN(CC(=O)O)CC(=O)O)CCN(CC(=O)O)CC(=O)O
not listed: [1] | [2]
inactive: all other assays above

CNCCO
inactive: [5] | [6] | [7] | [8]

CC(C)(C)c1n[nH]c(=S)n(N)c1=O
inactive: [5] | [6] | [7] | [3]

CC(=O)O[C@H](CC(=O)[O-])C[N+](C)(C)C
inactive: [5] | [2] | [6] | [8]

Cc1ccc(Nc2ccc(O)c3c2C(=O)c2ccccc2C3=O)cc1
inactive: [5] | [2] | [6] | [7] | [3]

CC(=O)C(C)=O
inactive: [5] | [2] | [7] | [8] | [4]

CN(C)CCCN
not listed: [1] | [2]
inactive: all other assays above

C=CCOc1nc(OCC=C)nc(OCC=C)n1
inactive: [8] | [4]

CC(C)OP(=O)(CP(=O)(OC(C)C)OC(C)C)OC(C)C
inactive: [5] | [2] | [6] | [3] | [4]

C=C[C@@H](C)CCC=C(C)C
inactive: [3] | [8] | [4]

CC(CCO)CCc1ccccc1 (stereo not drawn)
inactive: [5] | [6] | [3] | [4]

CCCCCOC(=O)CCC
inactive: [5] | [2] | [3] | [8] | [4]

COc1ccc(NC(=O)CC(C)=O)cc1
not listed: [1]
inactive: all other assays above

Fc1c(F)c(F)c(Br)c(F)c1F
inactive: [5] | [6] | [7] | [4]
